Source: PubChem BioAssay (National Center for Advancing Translational Sciences (NCATS))
12-LOX inh: inhibitors of human 12S-lipoxygenase ALOX12. purified 12hLO, xylenol orange hydroperoxide absorbance. P18054. Potency, µM (titrated, usually from 108 µM), inactives show top-dose activity change, negative = inhibition, usual class: inhibitors. AID 1671190. actives 1.1% (n = 580,000); further: potency means the concentration at half of the fitted maximal effect
Target sequence (P18054 whole entry, looked up): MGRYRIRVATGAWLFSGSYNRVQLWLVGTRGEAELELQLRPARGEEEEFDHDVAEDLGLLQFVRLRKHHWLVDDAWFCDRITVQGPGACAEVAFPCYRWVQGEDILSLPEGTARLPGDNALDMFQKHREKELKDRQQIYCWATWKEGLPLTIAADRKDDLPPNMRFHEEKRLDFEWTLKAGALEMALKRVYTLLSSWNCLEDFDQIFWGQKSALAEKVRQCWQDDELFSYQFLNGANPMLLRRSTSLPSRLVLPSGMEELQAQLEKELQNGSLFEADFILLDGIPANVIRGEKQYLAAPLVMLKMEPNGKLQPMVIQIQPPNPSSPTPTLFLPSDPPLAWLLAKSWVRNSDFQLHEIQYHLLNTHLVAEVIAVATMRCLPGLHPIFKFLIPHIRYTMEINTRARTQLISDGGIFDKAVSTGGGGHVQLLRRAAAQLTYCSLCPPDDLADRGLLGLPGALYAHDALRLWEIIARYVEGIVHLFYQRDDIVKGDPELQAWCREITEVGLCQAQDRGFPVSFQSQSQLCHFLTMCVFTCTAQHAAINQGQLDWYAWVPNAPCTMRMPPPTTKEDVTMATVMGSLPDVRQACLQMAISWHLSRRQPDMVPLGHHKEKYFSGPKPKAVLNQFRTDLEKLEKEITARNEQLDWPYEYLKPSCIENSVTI
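Purified human 12hLO (150 nM final) in 25 mM Hepes, 0.01% Triton X-100, pH 7.0 was preincubated 15 min at room temperature with compound. Then 40 uM arachidonic acid was added, 30 min. Hydroperoxide was read by Fe-XO absorbance ratio 573/405 nm.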
HT1080 IDH1KD tx: kills HT-1080 cells with IDH1 knockdown | HT-1080 IDH1 knockdown viability, ATP luminescence, 48 h | Potency, µM (doses to about 46.1 µM), inactives show top-dose activity, negative = toxicity, usual class: cytotoxic | actives 2% (n = 360,000);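 further: potency means the concentration at half of the fitted maximal effect; 0% = DMSO wells and -100% = cell-free medium wells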
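In this qHTS, HT-1080 cells depleted of IDH1 are exposed for 48 h at 37 °C to compound titrations. Toxicity is scored from CellTiter-Glo luminescence, with DMSO as full viability and medium alone as none.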
TDP1 cell CPT: growth inhibition of DT40 Tdp1-/-;hTDP1 cells with camptothecin (screen for TDP1 inhibitors). chicken DT40 Tdp1-/-;hTDP1 cells + 20 nM CPT, ATP luminescence, 48 h. actives 12% (n = 420,000). Potency, µM (highest dose often 46.2 µM), for the others: at the top dose activity change, negative = growth inhibition, most hits filed as inhibitors; further: potency means the concentration at half of the fitted maximal effect; nearly all actives have a fitted effect of over 55% in size
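Cell growth measured by CellTiter-Glo luminescence after a minimum 48 h, 37 C compound exposure with 20 nM CPT in Tdp1-knockout DT40 cells stably expressing hTDP1, seeded 400/well; qHTS titration format.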
HT1080NT lethal: kills 2HG-producing HT-1080-NT fibrosarcoma cells | HT-1080-NT fibrosarcoma viability, CellTiter-Glo ATP luminescence, 48 h | Potency, µM (top dose mostly 46.1 µM), for inactives: at the highest dose activity, negative = less viability, most hits filed as cytotoxic | actives 1.6% (n = 360,000) | AID 686970;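 further: NT is the 2HG producing partner of a matched IDH1 knockdown line; potency means the concentration at half of the fitted maximal effect; 0% = DMSO-treated cells and -100% = media-only wells without cells; nearly all actives have a fitted effect of over 55% in size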
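Toxicity toward the 2HG-producing NT line was scored as %Activity, normalised to DMSO and no-cell wells, from CellTiter-Glo luminescence after 48 hours' treatment.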
DT40 TDP1 no CPT: qHTS for Inhibitors of human tyrosyl-DNA phosphodiesterase 1 (TDP1): qHTS in cells in absence of CPT; actives 15% (n = 420,000); DT40 Tdp1-/- hTDP1 cells, no CPT, ATP luminescence, 48 h; Potency, µM (highest dose often 46.2 µM), for the others: top-dose activity change, negative = growth inhibition, most hits filed as inhibitors; AID 686978, 2013; further: potency means the concentration at half of the fitted maximal effect; nearly all actives have a fitted effect of over 55% in size
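Camptothecin absent (DMSO only). Human TDP1-complemented DT40 knockout cells, 400 cells/well, 37 °C for minimum 48 hr; ATP measured via CellTiter-Glo, 30 min dark incubation, luminescence.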
IL-1B inflam inh: blocks inflammasome-driven IL-1 beta release. actives 4.7% (n = 360,000). THP-1 LPS/ATP IL-1B secretion, AlphaLISA, 16 h; hits give low values. activity change, % at 57.5 µM. AID 743279; in the data active means activity change below about -50%; inconclusive means mostly about -30% to -49%
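THP-1 cells pretreated 1 hr with compounds (up to 57.5 uM final), then stimulated with LPS (250 ng/mL final) plus ATP (1.25 mM final); secreted IL-1B measured by AlphaLISA after 16 hr, decreased signal indicating inhibition.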
Starred values were filed as active, the others as inactive; u = inconclusive; x = no result shown; ! = repeats disagree; [ ] = dose if it differs, or a comment. This is one part of a sample in which hits are shown more often than they occur. Unless noted, the call rests on the fitted dose curve; in most records, active means well fitted curve in the direction sought with a large enough effect; inconclusive means small, poorly fitted or top-dose-only effect, or another doubt; inactive means no such curve, though single readings can be large; an effect the other way counts as inactive or inconclusive. Unless noted, on the % scale 0 is the no-effect control and ±100 the full control effect.

SMILES	12-LOX inh	HT1080 IDH1KD tx	TDP1 cell CPT	HT1080NT lethal	DT40 TDP1 no CPT	IL-1B inflam inh
C#C[C@H]1CN2CC[C@H]1C[C@@H]2CNCc1ccc(N(C)C)cc1	53%[176 µM]	x	x	x	x	x
COC(=O)C1=C(C)N[C@]2(C)C[C@H]1c1ccccc1O2	-9%	x	x	x	x	x
CC(C)n1c(N2CCN(S(=O)(=O)c3cccc([N+](=O)[O-])c3)CC2)nc2ccccc21	-1%	-26%	u	-24%	12µM*	-72*
O=c1[nH]c2ccc(Cl)cc2c(N[C@@H]2CN3CCC2CC3)c1-c1nc2ccccc2[nH]1	-12%[57.4 µM]	x	x	x	x	x
CSc1ncc(CN2CCCC(C(=O)c3cccc(Cl)c3)C2)cn1 (stereo not drawn)	-14%	-2%	21µM*	-7%	u	-13
CCCN1CCCc2cc(CN)ccc21	u	u	9.2µM*	u	18µM*	47
Cn1nc(C2CCCCC2)cc1[C@H]1CN2CC[C@H]1C[C@@H]2CNC(=O)c1ccco1	48%[176 µM]	x	x	x	x	x
COC(=O)[C@@H]1[C@@H](CO)[C@@H]2Cn3c(cccc3=O)[C@H]1N2C(=O)Nc1cc(F)ccc1F	-4%	x	x	x	x	x
CN(C)C1(c2nnnn2-c2ccc(Cl)cc2)CCCCC1	-12%	-2%	-22%	-7%	u	33
Cc1nc(-c2ccccc2)cc([C@H]2CN3CC[C@H]2C[C@@H]3CNC(=O)c2cccs2)n1	-26%[176 µM]	x	x	x	x	x
COc1ccc(-n2nnnc2C(C2CC2)N2CCC3(CC2)C(=O)NCN3c2ccccc2)cc1 (stereo not drawn)	-17%	1%	u	10%	u	-18
CN1CCN(C(=O)COc2ccc(-c3nc4ccccc4s3)cc2)CC1	-35%	-1%[9.24 µM]	-30%	u	18µM*	-60*
C=CCn1c(O)c(C(C)=O)c(=O)[nH]c1=O (tested in a mixture with another compound)	83%	13%	4%	1%	9%	-18
CC1CCCC(C)N1c1nnc(NC(=O)Cn2c(=O)oc3ccccc32)s1 (stereo not drawn)	-10%	1%	-20%	-4%	13µM*	11
CC1OC(OC2C(O)CC(OC3C(O)CC(OC4CCC5(C)C(CC[C@@H]6[C@@H]5CCC5(C)C(C7=CC(=O)OC7)CCC65O)C4)OC3C)OC2C)CC(O)C1O (stereo partly drawn)	4%	x	x	x	x	x
O=C(c1ccccc1)c1ccccc1N=Cc1c(O)[nH]c(=O)[nH]c1=O	-2%	1%	2%	0%	-1%	4
Clc1ccc(Cn2ccnc2)cn1	-22%	6%	24%	-2%	5%	15
O=C(Nc1ccncc1)C(=O)c1cn(Cc2ccc(Cl)cc2)c2ccccc12	5%[57.4 µM]	x	x	x	x	x
Cc1ccc(-c2nnc(Nc3ccc(Br)cc3)c3ccccc23)cc1S(=O)(=O)NCc1nc2ccccc2[nH]1	-13%	x	u	x	23µM*	x
CCOC(=O)[C@]12Cc3ccsc3[C@H]1N(Cc1ccccc1)C(=O)c1ccccc12	-2%	0%	u	-7%	18µM*	-29
O=C1CO[C@H]2CN(Cc3ccccn3)C[C@H]2N1c1ccccc1	89%[176 µM]	x	x	x	x	x
C[C@H]1[C@H](OC(=O)CCC(=O)NCc2ccc(C(=O)O)cc2)O[C@@H]2O[C@@]3(C)CC[C@H]4[C@H](C)CC[C@@H]1C24OO3	x	8.2µM*	0.26µM*	u	0.026µM*	-8
N#Cc1cc2c(nc1SCC(=O)Nc1ccc(OC(F)(F)F)cc1)C1CCN2CC1	u	x	u	x	18µM*	x
CN(C)C(=O)Oc1ccc2c(c1)O/C(=C\c1cccc(Cl)c1)C2=O	0%	-3%	11%	7%	-23%	-61*
COc1ccc(OCC(=O)N2CCCC(N3CCN(c4ccccc4C)CC3)C2)cc1 (stereo not drawn)	-5%	-4%	16µM*	-4%	21µM*	-16
SMILES	12-LOX inh	HT1080 IDH1KD tx	TDP1 cell CPT	HT1080NT lethal	DT40 TDP1 no CPT	IL-1B inflam inh
O=C(O)Cn1cc(/C=C2\C(=O)NC(=O)N(Cc3ccco3)C2=O)c2ccccc21	u	-13%	0.73µM*	2%	u	5
O=C(NC1CCCCC1)[C@H]1CN2CCC1C[C@@H]2Cn1cc(CSc2ccccc2)nn1 (stereo partly drawn)	8%	x	x	x	x	x
CCOc1ccc(N=Cc2c(O)n(CCc3ccc(OC)c(OC)c3)c(=O)[nH]c2=O)cc1	u	3%	u	3%	16µM*	9
CCc1ccccc1NC(=O)Nc1cc(C(=O)NCc2ccc(C(C)C)cc2)ccc1N1CCCC1	-19%	x	u	x	u	x
CCOC(=O)[C@]12Cc3cc(OC)ccc3[C@H]1N(Cc1ccccc1)C(=O)c1cc(OC)ccc12	6%	-26%	u	-20%	16µM*	9
O=C1NC(=S)SC1=Cc1ccc(N(CCCl)CCCl)cc1	u	-5%	13µM*	-21%	16µM*	-19
CCC(=O)N1[C@H]2CC[C@@H]1c1cnc(-c3ccccc3)nc1C2	17%	x	x	x	x	x
COc1ccc(-c2cccc3c2CCNC3)cc1OC	30%	x	x	x	x	x
COCC(=O)NC[C@H]1C[C@@H]2CCN1C[C@@H]2CN1CCc2ccccc2C1	-1%[176 µM]	x	x	x	x	x
Cc1ccc(C(=O)NC[C@H]2C[C@@H]3CCN2C[C@@H]3c2cc(C3CCCCC3)nn2C)cc1	3%[176 µM]	x	x	x	x	x
CN(N=Cc1ccc([N+](=O)[O-])cc1)c1ccccn1	u	12%	u	14%	u	-58*
O=[N+]([O-])c1ccc(NC2CCCCC2)c2ccncc12	-17%	x	x	x	x	x
CNC(=O)c1ccc(N2C(=S)N(c3ccc(C#N)c(C(F)(F)F)c3)C(=O)C23CCC3)cc1F	-3%[57.4 µM]	x	x	x	x	x
CN(C)C(=O)CCSC(SCCC(=O)O)c1cccc(/C=C/c2ccc3ccc(Cl)cc3n2)c1 (stereo not drawn)	x	x	u	x	17µM*	x
CCC(=O)Nc1ccccc1-c1nc2ccccc2n(C(CC)C(=O)Nc2cccc(Cl)c2)c1=O (stereo not drawn)	0%	x	26µM*	x	21µM*	x
CCC(CC)N1CCN(C(=O)Cc2ccccc2)CC1	u	3%	-1%	11%	0%	36
C=CCn1c(O)c(C(CC)=NCCc2ccccc2)c(=O)[nH]c1=O	-16%	-5%	u	0%	u	1
Cc1cccc(OCC(=O)N2CCC3(CC2)c2nccn2-c2ccccc2CN3C)c1	44%	x	x	x	x	x
O=c1[nH]c2ccccc2n1C1CCN(C(c2ccccc2OC(F)(F)F)c2nnnn2-c2ccc3c(c2)OCCO3)CC1 (stereo not drawn)	-7%	23µM*	7.3µM*	u	4.6µM*	-56*
